In ChEMBL document CHEMBL1961873, “Compounds: GSK PKIS; Assays: Nanosyn kinase panel” (2012):

Legend:
[1] = biological target: Casein kinase I isoform gamma-2 (Homo sapiens) (UniProt P78368); details: at 1 µM
[2] = biological target: Casein kinase I isoform gamma-3 (Homo sapiens) (UniProt Q9Y6M4); details: at 0.1 µM
[3] = biological target: Casein kinase I isoform gamma-3 (Homo sapiens) (UniProt Q9Y6M4); details: at 1 µM
[4] = biological target: Cyclin-dependent kinase 1 (Homo sapiens) (UniProt P06493); details: at 0.1 µM
[5] = biological target: Cyclin-dependent kinase 1 (Homo sapiens) (UniProt P06493); details: at 1 µM
[6] = biological target: Cyclin-dependent kinase 2 (Homo sapiens) (UniProt P24941); details: at 0.1 µM
[7] = biological target: Cyclin-dependent kinase 2 (Homo sapiens) (UniProt P24941); details: at 1 µM
[8] = biological target: Cyclin-dependent kinase 2 (Homo sapiens) (UniProt P24941); details: at 0.1 µM; remark: listed apart in the source
[9] = biological target: Cyclin-dependent kinase 2 (Homo sapiens) (UniProt P24941); details: at 1 µM; remark: listed apart in the source
[10] = biological target: T1, CDK3/Cyclin E (Homo sapiens) (UniProt P24864+Q00526); details: at 0.1 µM
[11] = biological target: T1, CDK3/Cyclin E (Homo sapiens); details: at 1 µM
[12] = biological target: Cyclin-dependent kinase 4 (Homo sapiens) (UniProt P11802); details: at 0.1 µM
[13] = biological target: Cyclin-dependent kinase 4 (Homo sapiens) (UniProt P11802); details: at 1 µM
[14] = biological target: Cyclin-dependent kinase 5 (Homo sapiens) (UniProt Q00535); details: at 0.1 µM
[15] = biological target: Cyclin-dependent kinase 5 (Homo sapiens) (UniProt Q00535); details: at 1 µM
[16] = biological target: Cyclin-dependent kinase 6 (Homo sapiens) (UniProt Q00534); details: at 0.1 µM
[17] = biological target: Cyclin-dependent kinase 6 (Homo sapiens) (UniProt Q00534); details: at 1 µM
[18] = biological target: Dual specificity protein kinase CLK2 (Homo sapiens) (UniProt P49760); details: at 0.1 µM
[19] = biological target: Dual specificity protein kinase CLK2 (Homo sapiens) (UniProt P49760); details: at 1 µM
[20] = biological target: Dual specificity protein kinase CLK3 (Homo sapiens) (UniProt P49761); details: at 0.1 µM
Dual specificity protein kinase CLK3 (Homo sapiens), sequence (P49761 whole entry, looked up): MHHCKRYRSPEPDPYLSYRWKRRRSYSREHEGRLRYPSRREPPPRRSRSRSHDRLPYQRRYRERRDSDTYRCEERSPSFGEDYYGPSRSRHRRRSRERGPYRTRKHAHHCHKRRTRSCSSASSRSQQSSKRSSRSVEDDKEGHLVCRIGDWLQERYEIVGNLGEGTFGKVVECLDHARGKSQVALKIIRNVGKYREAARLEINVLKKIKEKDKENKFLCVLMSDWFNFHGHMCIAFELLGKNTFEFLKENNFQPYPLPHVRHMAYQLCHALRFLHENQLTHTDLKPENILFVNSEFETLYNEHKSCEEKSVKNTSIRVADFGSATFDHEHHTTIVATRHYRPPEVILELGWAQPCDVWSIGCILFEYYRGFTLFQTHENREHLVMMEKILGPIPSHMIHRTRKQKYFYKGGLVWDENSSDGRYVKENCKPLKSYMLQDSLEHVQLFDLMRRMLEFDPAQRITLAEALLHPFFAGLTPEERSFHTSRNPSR

Cyclin-dependent kinase 5 (Homo sapiens), sequence (Q00535 whole entry, looked up): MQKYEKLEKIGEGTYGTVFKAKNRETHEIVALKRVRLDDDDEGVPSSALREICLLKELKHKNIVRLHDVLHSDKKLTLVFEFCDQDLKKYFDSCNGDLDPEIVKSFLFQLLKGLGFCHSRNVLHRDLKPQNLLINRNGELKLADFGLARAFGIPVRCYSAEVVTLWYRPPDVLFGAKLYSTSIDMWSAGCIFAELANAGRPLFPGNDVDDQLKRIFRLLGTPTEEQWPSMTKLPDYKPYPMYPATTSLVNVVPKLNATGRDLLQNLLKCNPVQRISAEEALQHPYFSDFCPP
Casein kinase I isoform gamma-3 (Homo sapiens), sequence (Q9Y6M4 whole entry, looked up, canonical isoform): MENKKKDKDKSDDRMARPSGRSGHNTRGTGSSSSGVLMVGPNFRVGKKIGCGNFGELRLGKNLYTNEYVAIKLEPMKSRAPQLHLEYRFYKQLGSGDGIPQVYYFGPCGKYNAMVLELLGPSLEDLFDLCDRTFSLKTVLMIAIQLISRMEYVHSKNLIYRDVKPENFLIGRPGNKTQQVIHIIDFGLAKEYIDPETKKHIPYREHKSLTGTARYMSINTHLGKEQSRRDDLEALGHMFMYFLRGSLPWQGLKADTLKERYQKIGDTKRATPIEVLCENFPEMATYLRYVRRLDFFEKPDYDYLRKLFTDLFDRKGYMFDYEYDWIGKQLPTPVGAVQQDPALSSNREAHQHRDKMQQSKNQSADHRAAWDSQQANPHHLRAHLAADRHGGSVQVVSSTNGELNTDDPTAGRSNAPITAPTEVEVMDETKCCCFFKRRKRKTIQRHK
Dual specificity protein kinase CLK2 (Homo sapiens), sequence (P49760 whole entry, looked up): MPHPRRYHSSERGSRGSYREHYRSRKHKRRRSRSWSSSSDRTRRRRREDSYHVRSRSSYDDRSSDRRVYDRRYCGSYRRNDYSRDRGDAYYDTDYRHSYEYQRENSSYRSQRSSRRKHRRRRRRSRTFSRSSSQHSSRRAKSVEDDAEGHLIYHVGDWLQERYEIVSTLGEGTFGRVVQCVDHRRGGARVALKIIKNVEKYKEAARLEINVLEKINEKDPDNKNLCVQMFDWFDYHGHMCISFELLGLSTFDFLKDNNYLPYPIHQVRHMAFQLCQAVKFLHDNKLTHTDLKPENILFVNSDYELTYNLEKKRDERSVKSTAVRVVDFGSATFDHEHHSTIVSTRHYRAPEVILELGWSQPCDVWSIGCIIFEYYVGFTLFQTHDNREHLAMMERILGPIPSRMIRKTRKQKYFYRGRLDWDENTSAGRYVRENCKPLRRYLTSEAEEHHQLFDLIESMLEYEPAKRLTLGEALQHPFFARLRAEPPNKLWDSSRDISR
Casein kinase I isoform gamma-2 (Homo sapiens), sequence (P78368 whole entry, looked up, canonical isoform): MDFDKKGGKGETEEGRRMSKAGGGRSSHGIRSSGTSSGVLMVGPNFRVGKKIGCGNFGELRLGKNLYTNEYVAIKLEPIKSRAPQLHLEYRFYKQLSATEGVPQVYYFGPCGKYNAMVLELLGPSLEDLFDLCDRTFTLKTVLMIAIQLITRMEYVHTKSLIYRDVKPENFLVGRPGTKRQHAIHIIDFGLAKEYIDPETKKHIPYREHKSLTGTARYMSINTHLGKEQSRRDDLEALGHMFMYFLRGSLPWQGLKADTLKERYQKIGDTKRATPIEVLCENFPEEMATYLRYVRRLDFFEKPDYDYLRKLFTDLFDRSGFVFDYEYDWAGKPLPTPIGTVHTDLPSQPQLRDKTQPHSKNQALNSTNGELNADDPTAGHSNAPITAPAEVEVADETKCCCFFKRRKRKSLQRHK
Cyclin-dependent kinase 4 (Homo sapiens), sequence (P11802 whole entry): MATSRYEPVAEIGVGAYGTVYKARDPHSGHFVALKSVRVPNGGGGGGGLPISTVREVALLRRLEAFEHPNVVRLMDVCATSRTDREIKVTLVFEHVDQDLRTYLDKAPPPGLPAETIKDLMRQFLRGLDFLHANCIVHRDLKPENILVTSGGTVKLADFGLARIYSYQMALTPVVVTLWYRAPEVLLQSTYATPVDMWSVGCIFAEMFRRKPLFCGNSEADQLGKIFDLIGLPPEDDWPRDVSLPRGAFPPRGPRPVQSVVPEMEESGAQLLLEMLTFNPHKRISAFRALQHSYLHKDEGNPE
Cyclin-dependent kinase 6 (Homo sapiens), sequence (Q00534 whole entry): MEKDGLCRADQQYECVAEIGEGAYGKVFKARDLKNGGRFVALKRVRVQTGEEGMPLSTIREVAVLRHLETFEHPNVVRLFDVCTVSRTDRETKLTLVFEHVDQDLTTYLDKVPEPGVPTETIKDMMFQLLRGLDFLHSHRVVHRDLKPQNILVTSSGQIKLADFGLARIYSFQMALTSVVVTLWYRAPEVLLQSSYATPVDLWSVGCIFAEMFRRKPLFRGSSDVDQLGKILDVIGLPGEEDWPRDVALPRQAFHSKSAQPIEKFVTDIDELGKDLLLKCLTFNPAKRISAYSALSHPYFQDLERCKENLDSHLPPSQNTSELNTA
Cyclin-dependent kinase 1 (Homo sapiens), sequence (P06493 whole entry, looked up): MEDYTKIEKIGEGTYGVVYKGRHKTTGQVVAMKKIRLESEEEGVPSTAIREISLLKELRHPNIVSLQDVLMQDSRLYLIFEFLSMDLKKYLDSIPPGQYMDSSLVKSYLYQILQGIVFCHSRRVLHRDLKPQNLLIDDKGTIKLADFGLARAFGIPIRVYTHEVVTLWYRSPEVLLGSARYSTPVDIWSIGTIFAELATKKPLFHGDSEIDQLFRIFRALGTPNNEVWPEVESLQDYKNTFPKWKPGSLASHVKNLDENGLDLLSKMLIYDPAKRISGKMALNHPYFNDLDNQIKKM
T1 sequence (P24864 whole entry, looked up): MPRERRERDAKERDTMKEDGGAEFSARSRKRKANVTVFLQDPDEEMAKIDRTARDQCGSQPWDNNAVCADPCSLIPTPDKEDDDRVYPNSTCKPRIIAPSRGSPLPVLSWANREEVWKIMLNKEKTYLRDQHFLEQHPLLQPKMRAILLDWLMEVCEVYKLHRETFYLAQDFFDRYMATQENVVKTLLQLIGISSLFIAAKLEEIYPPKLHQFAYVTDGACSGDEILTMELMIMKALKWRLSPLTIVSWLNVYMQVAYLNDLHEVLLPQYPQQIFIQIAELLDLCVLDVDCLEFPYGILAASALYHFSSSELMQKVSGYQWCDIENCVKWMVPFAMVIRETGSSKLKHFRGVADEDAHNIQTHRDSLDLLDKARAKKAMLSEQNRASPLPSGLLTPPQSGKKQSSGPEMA
T1 sequence (Q00526 whole entry, looked up): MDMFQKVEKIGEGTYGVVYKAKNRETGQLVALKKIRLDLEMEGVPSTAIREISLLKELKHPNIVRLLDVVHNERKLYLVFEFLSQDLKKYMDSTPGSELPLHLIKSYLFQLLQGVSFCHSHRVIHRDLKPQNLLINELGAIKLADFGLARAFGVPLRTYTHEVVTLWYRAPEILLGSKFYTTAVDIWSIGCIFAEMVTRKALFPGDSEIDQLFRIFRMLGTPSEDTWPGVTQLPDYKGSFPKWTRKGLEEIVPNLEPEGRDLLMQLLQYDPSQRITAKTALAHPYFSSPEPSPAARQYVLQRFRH

SMILES | inhibition [1] | inhibition [2] | inhibition [3] | inhibition [4] | inhibition [5] | inhibition [6] | inhibition [7] | inhibition [8] | inhibition [9] | inhibition [10] | inhibition [11] | inhibition [12] | inhibition [13] | inhibition [14] | inhibition [15] | inhibition [16] | inhibition [17] | inhibition [18] | inhibition [19] | inhibition [20]
COC(=O)Nc1nc2ccc(Sc3ccc(NC(=O)Nc4cc(C(F)(F)F)ccc4F)cc3)cc2[nH]1 | 1.01% | 0.1% | 0.39% | 0.09% | 3.86% | -0.08% | 6.71% | 0.48% | 0.81% | -0.31% | 0.64% | -4.86% | 1.81% | 0.21% | 1.9% | 7.92% | 2.22% | 1.38% | -0.84% | 0.48%
C[C@@H](Oc1cc(-n2cnc3ccc(OC4CCN(C)CC4)cc32)sc1C(N)=O)c1ccccc1Cl | -0.19% | -1.77% | -4.38% | -1.71% | -2.15% | -1.38% | -0.94% | -0.63% | 2.09% | -3.54% | 0.13% | -0.83% | -0.3% | -2.91% | -2.26% | -5.27% | -2.7% | 3.05% | 6.53% | -2.76%
O=C(Nc1n[nH]c2nc(-c3ccc(O)cc3)c(Br)cc12)C1CC1 | 7.38% | 1.39% | 4.72% | 24.2% | 64.2% | 63.1% | 108% | 36.5% | 73% | 27.5% | 78.2% | 42% | 73.9% | 14.7% | 55.3% | 38.9% | 74.7% | 1.45% | 5.65% | 2.91%
COc1cc2ncn(-c3cc(OCc4ccccc4C(F)(F)F)c(C(C)=O)s3)c2cc1OC | 3.62% | 2.1% | 2.97% | 0.91% | 2.22% | 0.94% | 2.63% | 2.2% | 3.96% | -1.43% | -2.36% | 1.74% | 2.66% | 0.4% | 1.96% | -0.64% | -0.67% | 0.9% | -0.63% | 0.94%
COc1ccc(C2=C(N3CCc4ccccc43)C(=O)NC2=O)cc1 | 4.63% | 1.81% | 3.33% | 1.56% | 3.2% | 3.48% | 3.47% | 4.49% | 6.31% | 3.69% | -1.35% | 3.95% | 4.61% | 1.51% | 3.83% | 4.88% | 7.18% | 0.19% | 7.06% | 2.88%
CCC(=O)Nc1ccc(C)c(-c2ccc(C(=O)NCC3CC3)cc2)c1 | 3.16% | 1.58% | 1.61% | 2.88% | 2.38% | 3.84% | 3.06% | 3.5% | 4.47% | -1.57% | -2.39% | 3.38% | 5.05% | 1.58% | 1.54% | 0.4% | 0% | 0.05% | -0.08% | 0.16%
NS(=O)(=O)c1ccc(Nc2cc(-c3ccc(O)c(F)c3)n[nH]2)cc1 | 2.15% | -3.13% | 4.18% | 10.9% | 51.7% | 53.3% | 78.9% | 59.9% | 86.9% | 9.52% | 60.1% | 3.31% | 23.6% | 20.1% | 68.7% | 21.6% | 70.9% | 1.17% | 3.95% | -0.37%
NC(=O)c1cc(-c2ccc(F)cc2)cc(-c2ccncc2)c1N | 6.08% | 4.13% | 2.66% | 0.65% | 0.73% | 2.41% | -6.47% | 2.49% | 2.14% | 4.68% | -2.25% | 4.11% | 2.25% | -0.26% | -1.83% | 0.37% | -0.58% | 0.69% | 1.24% | 1.01%
NCc1ccc(-n2c(-c3nonc3N)nc3cnccc32)cc1 | 7.87% | 2.05% | 10.7% | 3.12% | 10.5% | 5.13% | 30.4% | 10.1% | 31.4% | 6.87% | 6.36% | 5.03% | 10.2% | 4.76% | 11.9% | -0.37% | 5.55% | 6.2% | 28.7% | 2.13%
Fc1ccc(-c2c(-c3ccncc3)nc3n2CCS3)cc1 | -0.73% | -3.04% | -1.19% | -4.51% | -4.05% | -1.82% | -3.21% | -1.42% | 0.06% | 2.29% | -3.24% | -2.5% | -1.15% | -3.5% | -3.63% | -6.1% | -2.27% | 0.14% | 0.05% | -2.3%
NC(=O)c1ccc(Oc2nccc(-c3c(-c4ccc(F)cc4)ncn3C3CCNCC3)n2)cc1 | 7.07% | 4.74% | 9.02% | 3.25% | 1.41% | 3.34% | 3.6% | 3.03% | 4.26% | -3.59% | 1.23% | 3.18% | 3.14% | 1.5% | 1.61% | -4.69% | -0.8% | 1.44% | 6.51% | 2.43%
COc1cc(N2CCN(C(C)C)CC2)ccc1Nc1nc(Nc2ccc(F)cc2C(=O)NC[C@@H](O)CO)c2cc[nH]c2n1 | 15.6% | 2.74% | 31.8% | -2.84% | -2.45% | -1.75% | 4.45% | 0.16% | 0.53% | 3.35% | -3.1% | -2.67% | -0.98% | -3.1% | -4.32% | -8.05% | -5.78% | 29.4% | 82.9% | -0.73%
Cc1ccc(C(=O)NC2CCC2)cc1-c1ccc(C(=O)NCC2CC2)cc1 | 2.95% | 2.2% | 2.4% | 0.42% | 1.39% | 2.38% | 0.45% | 2.25% | 3.3% | 2.79% | -2.09% | 2.48% | 3.14% | 0.96% | 1.18% | -2.65% | 1.04% | 0.82% | 1.37% | 1.37%
